Bioassay records as filed in PubChem BioAssay.
Hits are enriched below; roughly 6.6% of the tested compounds scored in any of these assays.
HT1080 IDH1KD tx = qHTS for induction of synthetic lethality in tumor cells producing 2HG: qHTS for the HT-1080-IDH1KD cell line; 360,000 tested, 2% active; AID 686971, 2013; HT-1080 IDH1 knockdown viability, ATP luminescence, 48 h; Potency, µM (highest dose often 46.1 µM), for the others: at the highest dose activity, negative = toxicity, actives largely listed as cytotoxic;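 also: 0% = DMSO wells and -100% = cell-free medium wells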
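Assay cells: HT-1080 with IDH1 knockdown, 750 per well, RPMI/5% FBS. Exposure: 48 h at 37 °C following 2 h pre-incubation. Read: CellTiter-Glo luminescence; fitted concentration-response, curve class assigned.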
KB-V1 MDR tox = qHTS assay for MDR1-selective chemotherapeutics: Primary screen using the drug-selected MDR subline cells KB-V1 | 400,000 tested, 3.4% active | KB-V1 MDR cells viability, CellTiter-Glo, 72 h | AID 1347076, 2019 | Potency, µM (top dose mostly 46.1 µM), actives largely listed as cytotoxic; also: % is scaled to controls: 0 for no effect and ±100 for the full control effect; nearly all actives have a fitted effect of over 60% in size
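Cytotoxicity toward P-gp-expressing KB-V1 cells was determined as loss of CellTiter-Glo luminescence after 72 h at 37 degrees C. Compounds were tested in quantitative HTS format across a concentration range, with curves fitted to normalized data.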
HT1080-NT tox = qHTS for induction of synthetic lethality in tumor cells producing 2HG: qHTS for the HT-1080-NT fibrosarcoma cell line; HT-1080-NT fibrosarcoma viability, CellTiter-Glo ATP luminescence, 48 h; Potency, µM (highest dose often 46.1 µM), inactives show at the top dose activity, negative = less viability, most hits filed as cytotoxic; 360,000 tested, 1.6% active;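 also: NT is the 2HG producing partner of a matched IDH1 knockdown line; 0% = DMSO-treated cells and -100% = media-only wells without cells; nearly all actives have a fitted effect of over 55% in size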
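Read-out is CellTiter-Glo luminescence after 10 minutes at room temperature, following 48 hours' compound treatment of HT-1080-NT cells (750 cells/well, RPMI, 5% FBS, 37 degrees C).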
HepG2 viability = qHTS for Inhibitors of TGF-b: Cytotox Counterscreen; HepG2 CAGA-GFP viability, ATP luminescence, 18 h; Potency, µM (highest dose often 46.1 µM), for the others: at the top dose activity change, negative = cytotoxicity, usual class: cytotoxic; 410,000 tested, 0.76% active; AID 588856, 2011
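CellTiter-Glo luminescence gave cytotoxicity after 18 hours at 37 degrees C. The cells were HepG2 CAGA-GFP in 1% FBS DMEM, stimulated with 500 pg/mL TGF-beta after compound addition. %Activity was normalised to no-cell wells (complete cell-killing) and DMSO (no toxicity), and curves were fitted and classified.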
TGFb inhibitor = qHTS for Inhibitors of TGF-b; 410,000 tested, 1.2% active; HepG2 CAGA-GFP TGF-b/SMAD3 reporter, GFP fluorescence, 18 h; TGF-beta stimulated, 500 pg/mL final; Potency, µM (series often up to 46.1 µM), inactives show top-dose activity, negative = inhibition, hits mostly inhibitors; AID 588855, 2011; also: % is scaled to controls: 0 for no effect and ±100 for the full control effect; nearly all actives have a fitted effect of over 65% in size
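GFP signal (ex488/em500-530) from TGF-beta-stimulated HEPG2 CAGA-GFP cells, 500 pg/mL final, 18 h at 37 degrees C in DMEM plus 1% FBS, normalized to unstimulated and DMSO-stimulated controls.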
KB-3-1 cytotox = qHTS assay for MDR1-selective chemotherapeutics: Primary screen using the parental adenocarcinoma cell KB-3-1. KB-3-1 viability, CellTiter-Glo ATP luminescence, 72 h. Potency, µM (doses to about 46.1 µM), usual class: cytotoxic. 400,000 tested, 1.4% active; also: % is scaled to controls: 0 for no effect and ±100 for the full control effect; nearly all actives have a fitted effect of over 60% in size
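Parental KB-3-1 viability, qHTS format: 72 h compound exposure, 37 °C; CellTiter-Glo; media-only wells and DMSO plates as controls; concentration-effect fits on corrected data.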
* = called active by the depositor; i = inactive; ? = inconclusive; · = no result shown; ! = a repeat was not active; [ ] = another dose, or the depositor's remark. Calls follow the shape of the dose curve; as a rule, active = well fitted curve in the direction sought with a large enough effect; inconclusive = small, poorly fitted or top-dose-only effect, or another doubt; inactive = no such curve, though single readings can be large; an effect the other way counts as inactive or inconclusive. Potency is read from the fitted curve at half-maximal effect.

SMILES | HT1080 IDH1KD tx | KB-V1 MDR tox | HT1080-NT tox | HepG2 viability | TGFb inhibitor | KB-3-1 cytotox
CC(C)Oc1ccc(/C=N/NC(N)=S)cc1 | 14.6µM* | 14.6µM* | ? | -2.2% | -23.3% | ?
CCCN(CCC)CCCNC(=O)C1CCN(S(=O)(=O)CC)CC1 | · | · | · | 4.3% | -1.2% | ·
CCCCCCCCCCOC(=O)Cn1c(COc2ccccc2OC)[n+](C)c2ccccc21 | 20.6µM* | i | 14.6µM* | -99.8% | ? | ?
COc1ccc(NC(=O)c2ccc(CN3CCc4ccccc4C3)cc2)c(OC)c1 | 8.2% | i | 1.7% | -7.9% | -29.2% | i
CN1C(=O)/C(=N\OC(=O)c2cccc3ccccc23)c2ccccc21 | ? | i | 12.6µM* | -43.5% | ? | i
CCC(C(=O)Nc1ccc(C(=O)OC)cc1)n1nc(-c2ccc(C)cc2)c2c(c1=O)CCCC2 (stereo not given) | · | ? | · | -24.5% | ? | i
COc1ccc(NCc2cc3cc4c(cc3n(CC(=O)Nc3ccc(F)cc3)c2=O)OCCO4)cc1 | · | i | · | -2.8% | 0.4% | i
Cc1nc2c(-c3ccc(F)cc3)c(C)[nH]n2c(=O)c1Cl | -8.6% | i | -11.7% | -48.2% | ? | 10.3µM*
COc1ccc(-c2cc(=Nc3c(C)n(C)n(-c4ccccc4)c3=O)c3ccccc3o2)cc1 | -20.9% | ? | -6.3% | -27.1% | -11.4% | i
CC1Cc2cc(-c3csc(NC(=O)Cc4ccccc4)n3)ccc2N1S(C)(=O)=O (stereo not given) | ? | 3.26µM* | ? | -29.6% | ? | 20.6µM*
Cc1ccc(C(=O)N2N=C(c3ccc(Br)cc3)CC2c2ccccc2O)cc1 (stereo not given) | 14.6µM* | ? | 14.6µM* | -109.0% | ? | ?
CC(=O)Cc1nsc(NC(=O)c2ccc(-c3cc(Cl)ccc3Cl)o2)n1 | 23.1µM* | ? | 20.6µM* | -11.1% | -7.5% | ?
COc1ccccc1-c1nnc(C2CCN(C(=O)c3cccc(C)c3)CC2)o1 | · | i | · | -1.1% | ? | i
Oc1c(CN2CCCCC2)ccc2cccnc12 | 3.26µM* | ? | 2.06µM* | -31.1% | ? | ?
CCOC(=O)COc1ccc(F)cc1C(=O)c1ccn2nc(-c3ccc(Cl)cc3)cc2n1 | · | ? | · | 0.3% | -16.9% | i
Cc1ccccc1CN1CCN(CC(=O)NCc2ccccc2Cl)C1=O | · | · | · | -3.2% | 0.0% | ·
Cc1ccc(Cl)cc1N1CCN(C(=O)Cn2ccc3ccccc3c2=O)CC1 | ? | ? | -0.3% | -14.4% | -25.5% | i
COc1ccc(-n2c(=O)c3c4c(sc3n(Cc3ccccc3Cl)c2=O)CCC4)c(OC)c1 | · | i | · | 3.8% | -21.6% | i
O=C(Nc1cccc(F)c1)[C@H](CSCc1ccccc1)N1Cc2ccccc2C1=O | · | i | · | -9.0% | 4.9% | i
COc1cc2nc(N3CCCN(C)CC3)nc(NC3CCN(Cc4ccccc4)CC3)c2cc1OC | 7.08µM* | ? | 10µM* | -83.3% | 3.16µM* | ?
Cc1cc(C)cc(-n2c(N)c(C(=O)Nc3c(C)n(C)n(-c4ccccc4)c3=O)c3nc4ccccc4nc32)c1 | ? | ? | -14.2% | -25.4% | -26.1% | i
Cc1ccc(-c2cn(S(=O)(=O)c3ccc(C)cc3)nc2N)cc1 | -6.9% | 13µM* | 5.1% | -21.5% | 3.4% | i
Cc1ccc(C(O)c2ncc(-c3ccccc3F)[nH]2)c(C)c1 (stereo not given) | -1.8% | i | -3.5% | -11.9% | 9.7% | i
Cc1ccc(Cl)c2sc(NC(=O)C3CC3)nc12 | 12.2% | i | 16.4% | 11.2µM* | ? | i
CCOC(=O)c1nnc(-c2ccc(C)cc2)nc1Oc1ccc(Cl)cc1Cl | -17.9% | i | -27.8% | -4.5% | ? | i
SMILES | HT1080 IDH1KD tx | KB-V1 MDR tox | HT1080-NT tox | HepG2 viability | TGFb inhibitor | KB-3-1 cytotox
NC(=S)N/N=C/c1ccc(C(F)(F)F)cc1 | 20.6µM* | 5.8µM* | ? | -22.1% | -29.4% | 23.1µM*
COCC(C)n1c(-c2ccc3c(c2)NC(=O)CO3)csc1=Nc1ccc(OC(F)F)cc1 (stereo not given) | ? | ? | 20.6µM*! | 12.6µM*! | ? | 9.2µM*!
O=C(Nc1cccc([N+](=O)[O-])c1)c1ccc2c(c1)OCCO2 | 0.6% | 20.6µM* | 4.7% | -19.3% | ? | ?
COc1cc(/C=N/NC(=O)C2COc3ccccc3O2)ccc1O (stereo not given) | -1.1% | i | -2.6% | -10.5% | -1.2% | i
COc1ccccc1NC(=O)CSc1nc2n[nH]c(C)c2c(=N)n1-c1ccccc1Cl | ? | 16.4µM* | -13.4%[9.24 µM] | -16.2% | -29.9% | ?
CC(=O)Nc1nonc1-c1nnc(SCC(=O)Nc2cc(C)ccc2C)n1-c1ccccc1 | · | i | · | -28.9% | -10.4% | i
CC(=O)/C=C\c1cn(-c2ncc(C(F)(F)F)cc2Cl)c2ccccc12 | ? | ? | -29.3% | -6.5% | -5.4% | 20.6µM*
Oc1ccc(Cl)cc1-c1cc(-c2cccc(Br)c2)n[nH]1 | -28.1% | 20.6µM* | -24.1% | -23.2% | -28.8% | ?
O=S(=O)(c1ccc(NC(=S)NCc2cccnc2)cc1)N1CCCCC1 | 10.3µM* | i | ? | -22.3% | ? | i
CCn1c(=O)c(C(=O)NCCc2ccccc2)c(O)c2ccccc21 | -26.1% | ? | -15.3% | -2.6% | -12.7% | i
